Measurements taken from the supplement of paper PMC11732987, “Enantioselective OTUD7B fragment discovery through chemoproteomics screening and high-throughput optimisation” (Communications Chemistry, 2025).

Key:
Experiment in all cases: log2 ratio of Biotin-Ahx-Ub-VS probe labelling (fragment/DMSO); higher = less target engagement (more negative = stronger competition), active = hit call of the paper (q ≤ 0.05, log2 ratio ≤ -1)
Conditions in all cases: compound concentration: 200 uM; treatment time: 3 h
ALG13 = biological target: T1, ALG13 (UniProt Q9NP73)
T1 sequence (whole entry): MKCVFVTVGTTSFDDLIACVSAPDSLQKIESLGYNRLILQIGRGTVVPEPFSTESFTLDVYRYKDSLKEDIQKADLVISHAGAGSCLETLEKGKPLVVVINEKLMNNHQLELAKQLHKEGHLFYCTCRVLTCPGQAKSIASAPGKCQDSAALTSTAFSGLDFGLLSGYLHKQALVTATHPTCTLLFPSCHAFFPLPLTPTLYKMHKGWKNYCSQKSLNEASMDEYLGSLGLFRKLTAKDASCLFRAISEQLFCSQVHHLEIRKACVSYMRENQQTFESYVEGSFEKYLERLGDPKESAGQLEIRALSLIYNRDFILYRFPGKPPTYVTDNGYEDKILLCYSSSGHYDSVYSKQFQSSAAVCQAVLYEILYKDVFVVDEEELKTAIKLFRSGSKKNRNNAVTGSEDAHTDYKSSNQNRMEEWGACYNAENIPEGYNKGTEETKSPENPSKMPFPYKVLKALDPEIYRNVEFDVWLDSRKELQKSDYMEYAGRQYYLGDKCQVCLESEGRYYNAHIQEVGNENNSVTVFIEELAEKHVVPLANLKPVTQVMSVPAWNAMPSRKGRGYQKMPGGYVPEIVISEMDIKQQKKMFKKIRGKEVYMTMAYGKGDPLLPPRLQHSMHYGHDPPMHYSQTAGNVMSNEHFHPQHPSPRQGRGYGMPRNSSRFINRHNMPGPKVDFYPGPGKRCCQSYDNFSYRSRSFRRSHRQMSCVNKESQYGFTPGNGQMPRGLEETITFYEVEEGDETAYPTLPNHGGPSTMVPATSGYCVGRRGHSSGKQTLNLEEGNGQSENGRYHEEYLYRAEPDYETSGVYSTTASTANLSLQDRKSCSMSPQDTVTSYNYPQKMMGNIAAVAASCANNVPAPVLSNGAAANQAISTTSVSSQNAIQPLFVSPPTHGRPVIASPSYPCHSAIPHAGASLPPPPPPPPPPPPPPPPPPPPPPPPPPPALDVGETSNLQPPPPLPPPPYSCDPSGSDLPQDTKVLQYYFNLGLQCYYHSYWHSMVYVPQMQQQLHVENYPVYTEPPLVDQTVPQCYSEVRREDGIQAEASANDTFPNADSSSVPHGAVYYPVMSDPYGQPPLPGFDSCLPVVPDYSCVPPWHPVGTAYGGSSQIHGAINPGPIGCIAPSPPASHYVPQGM
Procedure, shortened: (§1)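 HEK293T lysate (495 µg per sample, in Tris/CHAPS/IGEPAL buffer with protease inhibitors) was exposed in triplicate for 3 h to fragment at 200 µM or to vehicle, then to Biotin-Ahx-Ub-VS at 0.5 µM final for 1 h. Labelled DUBs were enriched on NeutrAvidin, digested with LysC and trypsin, and analysed by diaPASEF LC-MS/MS. Spectronaut label-free quantities were normalised to the global median, and values are average log2 ratios of fragment over vehicle from an unpaired t-test. Only proteins with ≥2 unique peptides were used.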

ATXN3 = ATXN3 (UniProt P54252)
Chain of ATXN3 (P54252 whole entry): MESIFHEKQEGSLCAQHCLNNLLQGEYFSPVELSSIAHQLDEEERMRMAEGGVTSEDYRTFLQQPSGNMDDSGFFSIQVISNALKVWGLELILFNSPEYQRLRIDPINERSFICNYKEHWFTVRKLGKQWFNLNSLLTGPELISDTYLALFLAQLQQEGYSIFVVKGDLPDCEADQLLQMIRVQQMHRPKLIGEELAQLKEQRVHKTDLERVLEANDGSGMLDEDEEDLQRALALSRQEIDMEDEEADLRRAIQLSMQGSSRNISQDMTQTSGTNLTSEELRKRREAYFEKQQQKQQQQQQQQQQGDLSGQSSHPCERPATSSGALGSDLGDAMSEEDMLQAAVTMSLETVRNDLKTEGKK
Procedure, shortened: as §1

BAP1 = biological target: T2, BAP1 (UniProt Q92560)
T2 sequence (whole entry): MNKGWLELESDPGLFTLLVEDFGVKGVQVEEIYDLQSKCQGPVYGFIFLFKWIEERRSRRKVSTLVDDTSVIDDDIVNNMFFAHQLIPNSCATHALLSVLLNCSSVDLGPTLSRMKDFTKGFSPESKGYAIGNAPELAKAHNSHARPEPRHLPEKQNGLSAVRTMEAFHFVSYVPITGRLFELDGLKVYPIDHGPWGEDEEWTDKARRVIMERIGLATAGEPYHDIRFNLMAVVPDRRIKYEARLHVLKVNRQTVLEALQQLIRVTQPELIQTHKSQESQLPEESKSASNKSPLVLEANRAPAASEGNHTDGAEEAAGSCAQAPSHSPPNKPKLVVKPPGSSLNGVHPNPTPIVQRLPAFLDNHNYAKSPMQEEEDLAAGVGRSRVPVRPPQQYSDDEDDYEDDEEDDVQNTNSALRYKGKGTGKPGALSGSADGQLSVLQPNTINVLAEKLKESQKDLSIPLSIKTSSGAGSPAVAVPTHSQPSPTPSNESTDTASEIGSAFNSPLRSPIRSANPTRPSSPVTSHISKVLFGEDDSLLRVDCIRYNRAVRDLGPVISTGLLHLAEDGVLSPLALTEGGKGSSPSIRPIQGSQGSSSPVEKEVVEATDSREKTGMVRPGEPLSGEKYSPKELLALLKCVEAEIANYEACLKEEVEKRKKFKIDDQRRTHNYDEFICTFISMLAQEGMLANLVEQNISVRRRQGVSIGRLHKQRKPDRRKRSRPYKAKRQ
Procedure, shortened: as §1

EIF3F = EIF3F (UniProt O00303)
Chain of EIF3F (O00303 whole entry): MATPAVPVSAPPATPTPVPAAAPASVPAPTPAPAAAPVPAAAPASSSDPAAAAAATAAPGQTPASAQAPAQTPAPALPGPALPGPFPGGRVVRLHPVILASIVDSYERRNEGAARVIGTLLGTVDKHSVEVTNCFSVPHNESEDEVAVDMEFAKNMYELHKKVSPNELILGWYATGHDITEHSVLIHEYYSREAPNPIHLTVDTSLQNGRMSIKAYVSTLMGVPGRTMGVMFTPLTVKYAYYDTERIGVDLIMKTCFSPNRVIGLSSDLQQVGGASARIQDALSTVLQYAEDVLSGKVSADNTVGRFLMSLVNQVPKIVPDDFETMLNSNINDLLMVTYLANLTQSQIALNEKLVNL
Procedure, shortened: as §1

EIF3H = EIF3H (UniProt O15372)
Chain of EIF3H (O15372 whole entry): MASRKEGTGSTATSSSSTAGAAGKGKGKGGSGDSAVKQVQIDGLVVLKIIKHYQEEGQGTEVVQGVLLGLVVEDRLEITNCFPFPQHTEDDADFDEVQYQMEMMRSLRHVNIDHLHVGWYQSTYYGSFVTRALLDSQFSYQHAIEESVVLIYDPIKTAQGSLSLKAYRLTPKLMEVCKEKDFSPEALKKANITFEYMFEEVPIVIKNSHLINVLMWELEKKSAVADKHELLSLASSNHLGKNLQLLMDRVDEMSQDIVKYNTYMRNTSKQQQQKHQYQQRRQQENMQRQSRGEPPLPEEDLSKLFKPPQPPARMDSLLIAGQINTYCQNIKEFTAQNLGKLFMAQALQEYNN
Procedure, shortened: as §1

FAM105A = biological target: T3, FAM105A (UniProt Q9NUU6)
T3 sequence (whole entry): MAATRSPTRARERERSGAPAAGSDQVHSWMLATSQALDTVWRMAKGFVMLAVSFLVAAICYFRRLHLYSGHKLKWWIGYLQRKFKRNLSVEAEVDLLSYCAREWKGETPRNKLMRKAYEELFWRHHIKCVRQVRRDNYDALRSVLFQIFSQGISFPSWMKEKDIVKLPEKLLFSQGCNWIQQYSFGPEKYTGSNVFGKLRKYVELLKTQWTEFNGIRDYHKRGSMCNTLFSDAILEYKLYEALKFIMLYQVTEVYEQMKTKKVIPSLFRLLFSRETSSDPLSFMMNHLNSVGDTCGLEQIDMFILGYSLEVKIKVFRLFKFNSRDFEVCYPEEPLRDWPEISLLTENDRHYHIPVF
Procedure, shortened: as §1

OTUB1 = OTUB1 (UniProt Q96FW1)
Chain of OTUB1 (Q96FW1 whole entry): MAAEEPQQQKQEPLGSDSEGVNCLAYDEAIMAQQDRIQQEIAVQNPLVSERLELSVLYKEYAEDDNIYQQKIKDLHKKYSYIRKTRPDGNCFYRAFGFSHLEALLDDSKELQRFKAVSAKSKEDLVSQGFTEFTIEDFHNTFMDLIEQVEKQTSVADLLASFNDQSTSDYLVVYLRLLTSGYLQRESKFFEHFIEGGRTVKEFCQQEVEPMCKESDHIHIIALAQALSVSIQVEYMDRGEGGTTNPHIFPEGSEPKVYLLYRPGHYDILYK
Procedure, shortened: as §1

OTUD4 = biological target: T4, OTUD4 (UniProt Q01804)
T4 sequence (whole entry): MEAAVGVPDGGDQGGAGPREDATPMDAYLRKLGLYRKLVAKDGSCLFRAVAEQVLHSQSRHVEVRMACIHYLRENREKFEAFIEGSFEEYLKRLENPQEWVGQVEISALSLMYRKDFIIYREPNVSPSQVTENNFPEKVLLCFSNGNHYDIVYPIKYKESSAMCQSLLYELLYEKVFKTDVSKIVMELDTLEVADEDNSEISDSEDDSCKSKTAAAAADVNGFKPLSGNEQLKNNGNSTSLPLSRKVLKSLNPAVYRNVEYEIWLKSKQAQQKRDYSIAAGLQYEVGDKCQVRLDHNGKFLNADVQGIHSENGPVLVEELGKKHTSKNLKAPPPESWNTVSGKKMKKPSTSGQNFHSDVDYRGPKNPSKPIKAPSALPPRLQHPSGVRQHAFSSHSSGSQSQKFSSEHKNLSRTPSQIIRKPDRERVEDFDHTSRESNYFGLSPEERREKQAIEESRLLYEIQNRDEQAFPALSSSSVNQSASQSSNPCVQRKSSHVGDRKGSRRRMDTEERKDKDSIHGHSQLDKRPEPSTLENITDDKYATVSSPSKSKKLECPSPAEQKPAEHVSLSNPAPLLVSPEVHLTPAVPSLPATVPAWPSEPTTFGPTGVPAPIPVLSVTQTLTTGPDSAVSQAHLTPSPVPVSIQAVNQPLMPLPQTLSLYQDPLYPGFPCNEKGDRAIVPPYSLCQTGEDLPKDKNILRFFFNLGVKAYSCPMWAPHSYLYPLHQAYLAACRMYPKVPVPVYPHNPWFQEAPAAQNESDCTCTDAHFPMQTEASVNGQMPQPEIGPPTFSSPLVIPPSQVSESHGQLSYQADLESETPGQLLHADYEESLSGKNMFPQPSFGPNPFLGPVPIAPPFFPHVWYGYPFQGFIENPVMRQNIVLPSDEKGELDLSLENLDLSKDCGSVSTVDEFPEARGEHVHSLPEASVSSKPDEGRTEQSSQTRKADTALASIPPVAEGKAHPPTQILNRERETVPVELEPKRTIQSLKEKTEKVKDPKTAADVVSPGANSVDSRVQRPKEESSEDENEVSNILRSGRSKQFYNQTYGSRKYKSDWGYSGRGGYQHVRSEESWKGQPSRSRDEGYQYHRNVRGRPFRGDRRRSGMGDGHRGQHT
Procedure, shortened: as §1

OTUD5 = biological target: T5, OTUD5 (UniProt Q96G74)
T5 sequence (whole entry): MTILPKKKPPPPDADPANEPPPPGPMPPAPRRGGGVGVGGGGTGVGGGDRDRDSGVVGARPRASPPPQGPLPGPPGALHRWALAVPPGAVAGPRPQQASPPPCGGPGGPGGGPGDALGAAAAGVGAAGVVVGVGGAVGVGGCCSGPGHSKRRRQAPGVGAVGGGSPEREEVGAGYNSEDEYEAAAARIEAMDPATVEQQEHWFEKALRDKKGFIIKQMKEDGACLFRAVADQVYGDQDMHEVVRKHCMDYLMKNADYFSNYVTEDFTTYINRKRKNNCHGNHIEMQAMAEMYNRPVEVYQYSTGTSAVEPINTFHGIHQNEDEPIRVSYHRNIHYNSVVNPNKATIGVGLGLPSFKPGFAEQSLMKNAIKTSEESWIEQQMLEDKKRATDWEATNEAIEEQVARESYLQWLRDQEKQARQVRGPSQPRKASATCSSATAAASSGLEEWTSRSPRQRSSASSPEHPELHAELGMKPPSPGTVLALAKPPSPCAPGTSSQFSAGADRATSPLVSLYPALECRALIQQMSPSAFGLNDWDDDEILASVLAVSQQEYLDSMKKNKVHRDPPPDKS
Procedure, shortened: as §1

Measured: log2 ratio of Biotin-Ahx-Ub-VS probe labelling

Cc1ccc(-c2nnc(C)[nH]2)c(NC(=O)CCl)c1
inactive: ALG13 0.0249 | ATXN3 -0.0255 | EIF3F -0.316 | EIF3H 0.0246 | FAM105A -0.276 | OTUB1 0.149 | OTUD4 -0.353 | OTUD5 -0.237
active: BAP1 -4.24
